Experimental findings from PubChem BioAssay (EPA / NIEHS) are described below.

What all share (settings): mRNA level, 48 h; actives raise or lower the signal
Read-out in test [1]: ATP-citrate lyase (ACLY), ACLY (gene 47)
In words: LTEA_HepaRG_ACLY: Life Technologies and Expression Analysis (LTEA) Assay for ATP-citrate lyase (ACLY) using HepaRG (AID 2283466). Put shortly:
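HepaRG, 48 h exposure, 8-pt half-log dilutions (top 100 uM), 0.5% DMSO. Readout: ACLY mRNA, TaqMan qRT-PCR, housekeeping-normalized (ACTB/GAPDH/POLR2A). Bidirectional curve fit vs DMSO.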

Read-out in test [2]: Peroxisomal acyl-coenzyme A oxidase 1 (ACOX1) gene, ACOX1 (gene 51)
In words: LTEA_HepaRG_ACOX1: Life Technologies and Expression Analysis (LTEA) Assay for Peroxisomal acyl-coenzyme A oxidase 1 (ACOX1) gene using HepaRG (AID 2283467). Put shortly:
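Measured by qRT-PCR against three housekeeping genes: ACOX1 transcript change in human HepaRG cells after 48 h dosing. Concentrations ran up to 100 uM in half-log steps. Curves were fitted bidirectionally relative to 0.5% DMSO.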

Read-out in test [3]: Alkaline Phosphatase, Placental (ALPP) gene, ALPP (gene 250)
Briefly: LTEA_HepaRG_ALPP: Life Technologies and Expression Analysis (LTEA) Assay for Alkaline Phosphatase, Placental (ALPP) gene using HepaRG (AID 2283468).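 As to AC50: differentiated human HepaRG liver cells in serum-free induction medium.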 Put shortly: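 qRT-PCR readout of ALPP mRNA (Fluidigm TaqMan), normalized to ACTB/GAPDH/POLR2A, after 48 h chemical exposure of HepaRG cells; 8-point half-log series, top 100 uM, 0.5% DMSO vehicle. Bidirectional curve fit versus DMSO baseline.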

Read-out in test [4]: adenosine kinase (ADK) gene, ADK (gene 132)
In words: LTEA_HepaRG_ADK: Life Technologies and Expression Analysis (LTEA) Assay for adenosine kinase (ADK) gene using HepaRG (AID 2283471). Put shortly: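 Differentiated HepaRG cells dosed 48 h in serum-free induction medium, 0.5% DMSO vehicle, eight half-log concentrations from 100 uM, in duplicate. ADK mRNA by TaqMan qRT-PCR normalised to ACTB, GAPDH, POLR2A; bidirectional fit versus DMSO.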

Read-out in test [5]: Alpha-fetoprotein (AFP) gene, AFP (gene 174)
In words: LTEA_HepaRG_AFP: Life Technologies and Expression Analysis (LTEA) Assay for Alpha-fetoprotein (AFP) gene using HepaRG (AID 2283472). Put shortly:
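Human HepaRG cells plated 48 h, then switched to serum-free induction medium and exposed in duplicate for 48 h to 8-point half-log series from 100 uM in 0.5% DMSO. AFP mRNA by qRT-PCR, normalized to ACTB, GAPDH, POLR2A; bidirectional fit versus DMSO.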

Read-out in test [6]: BCL2L11 (gene 10018)
Briefly: LTEA_HepaRG_BCL2L11: Life Technologies and Expression Analysis (LTEA) Assay for Bcl-2 (BCL2L11) gene using HepaRG (AID 2283473). Put shortly: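 HepaRG, 48 h exposure, 8-pt half-log series from 100 uM in 0.5% DMSO, duplicates; qRT-PCR (Fluidigm TaqMan) for BCL2L11, housekeeping-normalized; bidirectional curve fit relative to DMSO baseline.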

Read-out in test [7]: Apolipoprotein A-V (APOA5) gene, APOA5 (gene 116519)
Briefly: LTEA_HepaRG_APOA5: Life Technologies and Expression Analysis (LTEA) Assay for Apolipoprotein A-V (APOA5) gene using HepaRG (AID 2283474). Put shortly: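 HepaRG, 48 h chemical exposure in serum-free induction medium, 8-pt half-log series (top 100 uM), 0.5% DMSO vehicle, duplicates. Readout: APOA5 mRNA by qRT-PCR, housekeeping-normalized; bidirectional fit vs DMSO baseline.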

Read-out in test [8]: Apoptosis regulator Bcl-2 (Homo sapiens) (UniProt P10415)
Briefly: LTEA_HepaRG_BCL2: Life Technologies and Expression Analysis (LTEA) Assay for Bcl-2 gene using HepaRG (AID 2283475). Put shortly: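 Differentiated HepaRG cells in serum-free induction medium were exposed for 48 h to eight half-log concentrations up to 100 uM in 0.5% DMSO, in duplicate. BCL2 mRNA was quantified by TaqMan qRT-PCR normalised to ACTB, GAPDH and POLR2A, with bidirectional fitting versus DMSO.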

Read-out in test [9]: Bcl-2 (BID) gene, BID (gene 637)
In words: LTEA_HepaRG_BID: Life Technologies and Expression Analysis (LTEA) Assay for Bcl-2 (BID) gene using HepaRG (AID 2283476). Put shortly: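 Differentiated HepaRG cells in serum-free induction medium were exposed in duplicate for 48 h to eight half-log concentrations up to 100 uM in 0.5% DMSO. BID mRNA was quantified by qRT-PCR, normalized to ACTB, GAPDH and POLR2A.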

Read-out in test [10]: Caspase-3 (Homo sapiens) (UniProt P42574)
Briefly: LTEA_HepaRG_CASP3: Life Technologies and Expression Analysis (LTEA) Assay for cysteine-aspartic acid protease (CASP3) using HepaRG (AID 2283477). Put shortly:
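HepaRG, 48 h exposure, 8 conc. (top 100 uM, half-log steps, duplicate), 0.5% DMSO vehicle; qRT-PCR of CASP3 transcript, housekeeping-normalised (ACTB/GAPDH/POLR2A); bidirectional curve fit vs DMSO baseline.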

Read-out in test [11]: Cytochrome P450 (CYP24A1), CYP24A1 (gene 1591)
Briefly: LTEA_HepaRG_CYP24A1: Life Technologies and Expression Analysis (LTEA) Assay for Cytochrome P450 (CYP24A1) using HepaRG (AID 2283478). Put shortly: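 qRT-PCR read-out: CYP24A1 transcript levels normalized to three housekeeping genes, bidirectional curve fits against 0.5% DMSO baseline. Human HepaRG cells treated 48 h with chemicals at eight concentrations from 100 uM in half-log steps.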

Read-out in test [12]: Cytochrome P450 (CYP1A2), CYP1A2 (gene 1544)
In words: LTEA_HepaRG_CYP1A2: Life Technologies and Expression Analysis (LTEA) Assay for Cytochrome P450 (CYP1A2) using HepaRG (AID 2283479). Put shortly: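 HepaRG, 48 h exposure, top 100 uM, half-log 8-pt, 0.5% DMSO vehicle, duplicates. Readout: TaqMan qRT-PCR of CYP1A2 mRNA, housekeeping-normalized (ACTB/GAPDH/POLR2A). Gain/loss fit relative to DMSO baseline.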

Read-out in test [13]: cysteine-aspartic acid protease (CASP8), CASP8 (gene 841)
Briefly: LTEA_HepaRG_CASP8: Life Technologies and Expression Analysis (LTEA) Assay for cysteine-aspartic acid protease (CASP8) using HepaRG (AID 2283480). Put shortly: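 HepaRG, 48 h exposure, duplicate wells; 8 conc, half-log from 100 uM, 0.5% DMSO. Serum-free induction medium. CASP8 mRNA by TaqMan qRT-PCR, norm. ACTB/GAPDH/POLR2A; gain/loss fitted vs DMSO.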

Read-out in test [14]: Cytochrome P450 (CYP2B6), CYP2B6 (gene 1555)
Briefly: LTEA_HepaRG_CYP2B6: Life Technologies and Expression Analysis (LTEA) Assay for Cytochrome P450 (CYP2B6) using HepaRG (AID 2283481). Put shortly:
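Read-out is CYP2B6 mRNA by TaqMan qRT-PCR, normalized to three housekeeping genes and fitted bidirectionally against 0.5% DMSO baseline. Human HepaRG cells received test chemicals for 48 h, top concentration 100 uM, half-log dilutions.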

Read-out in test [15]: CYP2C8 (gene 1558)
In words: LTEA_HepaRG_CYP2C8: Life Technologies and Expression Analysis (LTEA) Assay for CYP2C8 using HepaRG (AID 2283483). Put shortly:
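CYP2C8 mRNA induction or loss, by qRT-PCR normalized to ACTB/GAPDH/POLR2A, is read in HepaRG cells after 48 h treatment. Concentrations run from 100 uM down in half-log dilutions, with 0.5% DMSO as vehicle and baseline.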

Read-out in test [16]: CYP2C9 (gene 1559)
Briefly: LTEA_HepaRG_CYP2C9: Life Technologies and Expression Analysis (LTEA) Assay for CYP2C9 using HepaRG (AID 2283484). Put shortly:
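Cells plated 48 h, switched to serum-free induction medium, then treated in duplicate for 48 h at eight concentrations (max 100 uM, 0.5% DMSO). RNA then analysed by qRT-PCR for CYP2C9; curves fitted in both directions relative to DMSO.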

Read-out in test [17]: CYP2E1 (gene 1571)
Briefly: LTEA_HepaRG_CYP2E1: Life Technologies and Expression Analysis (LTEA) Assay for CYP2E1 using HepaRG (AID 2283485). Put shortly:
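HepaRG cells in serum-free induction medium exposed 48 h to test chemicals, 8 half-log concentrations up to 100 uM in 0.5% DMSO, duplicate. CYP2E1 mRNA by qRT-PCR, normalized to ACTB, GAPDH, POLR2A; bidirectional fit versus DMSO.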

Read-out in test [18]: CYP4A11 (gene 1579)
In words: LTEA_HepaRG_CYP4A11: Life Technologies and Expression Analysis (LTEA) Assay for CYP4A11 using HepaRG (AID 2283486). Put shortly: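 CYP4A11 transcript levels were quantified by TaqMan qRT-PCR after HepaRG human liver cells were treated for 48 hours with test chemicals (top 100 uM, half-log dilutions, 0.5% DMSO). Gain or loss of signal was fitted relative to DMSO.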

Read-out in test [19]: Cytochrome P450 3A4 (Homo sapiens) (UniProt P08684)
Briefly: LTEA_HepaRG_CYP3A4: Life Technologies and Expression Analysis (LTEA) Assay for CYP3A4 using HepaRG (AID 2283487). Put shortly: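 Differentiated HepaRG cells in serum-free induction medium exposed in duplicate for 48 h to 8 half-log concentrations up to 100 uM in 0.5% DMSO. CYP3A4 mRNA measured by qRT-PCR normalized to ACTB, GAPDH and POLR2A; bidirectional fit versus DMSO.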

Read-out in test [20]: Pro-epidermal growth factor (Homo sapiens) (UniProt P01133)
Briefly: LTEA_HepaRG_EGF: Life Technologies and Expression Analysis (LTEA) Assay for Epidermal growth factor (EGF) using HepaRG (AID 2283489). Put shortly:
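qRT-PCR readout of EGF transcript after 48 h chemical exposure of HepaRG cells; eight concentrations from 100 uM down in half-log steps, duplicate wells, 0.5% DMSO vehicle. Bidirectional curve fitting against DMSO baseline.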

Calls of active or inactive are those of the source. The calls were made as follows: active = hit-call score of the fitted dose curve at least 0.9, where 1 is the maximum; inactive = score below 0.9.

Caspase-3 (Homo sapiens), sequence (P42574 whole entry, looked up): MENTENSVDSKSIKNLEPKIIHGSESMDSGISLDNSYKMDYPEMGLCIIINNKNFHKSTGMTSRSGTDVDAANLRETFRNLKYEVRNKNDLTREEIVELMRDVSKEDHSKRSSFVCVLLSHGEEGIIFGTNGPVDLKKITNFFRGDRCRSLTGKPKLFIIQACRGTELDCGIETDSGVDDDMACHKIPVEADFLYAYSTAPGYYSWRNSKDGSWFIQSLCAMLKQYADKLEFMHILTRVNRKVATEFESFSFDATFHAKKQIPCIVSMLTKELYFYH
Apoptosis regulator Bcl-2 (Homo sapiens), sequence (P10415 whole entry, looked up): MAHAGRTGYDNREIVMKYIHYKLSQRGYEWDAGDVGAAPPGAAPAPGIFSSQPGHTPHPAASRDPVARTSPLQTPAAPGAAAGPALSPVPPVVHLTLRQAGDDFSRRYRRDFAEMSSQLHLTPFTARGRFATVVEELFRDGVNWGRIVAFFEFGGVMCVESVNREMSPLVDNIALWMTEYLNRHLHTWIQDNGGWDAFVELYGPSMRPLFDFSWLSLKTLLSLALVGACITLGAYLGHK
Cytochrome P450 3A4 (Homo sapiens), sequence (P08684 whole entry, looked up): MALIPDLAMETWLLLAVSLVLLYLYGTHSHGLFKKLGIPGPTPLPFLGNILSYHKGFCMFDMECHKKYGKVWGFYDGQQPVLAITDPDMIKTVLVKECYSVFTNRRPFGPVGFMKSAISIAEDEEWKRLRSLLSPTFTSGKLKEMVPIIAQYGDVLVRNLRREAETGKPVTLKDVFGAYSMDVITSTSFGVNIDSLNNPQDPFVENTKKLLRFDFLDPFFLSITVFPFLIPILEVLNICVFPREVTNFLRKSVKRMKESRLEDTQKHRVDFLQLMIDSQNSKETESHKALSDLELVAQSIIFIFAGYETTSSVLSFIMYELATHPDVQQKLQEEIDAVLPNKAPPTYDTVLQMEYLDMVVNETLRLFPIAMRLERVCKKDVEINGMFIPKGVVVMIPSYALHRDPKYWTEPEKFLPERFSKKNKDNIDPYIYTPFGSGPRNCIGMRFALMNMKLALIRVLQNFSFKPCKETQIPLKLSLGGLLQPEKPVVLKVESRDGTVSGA

For the molecule `O=C1NS(=O)(=O)c2ccccc21`, the outcome in test [1], in [2], in test [3], in test [4], in test [5] and in test [6] was inactive. Besides, the call in test [7], in [8], in [9], in test [10], in test [11] and in test [12] was inactive. In addition, the molecule was classed as inactive in test [13], in test [14], in test [15], in [16], in [17] and in [18]. In addition, the call in test [19] and in [20] was inactive.
Broadly, the AC50 is the concentration giving half of the maximal activity seen. As to `CCCCCCCCCCCCOS(=O)(=O)O`, the call in [1], in test [2], in test [3], in [4], in test [6] and in test [7] was inactive. The call in test [9], in test [10], in test [11] and in test [20] was inactive. For the same molecule, the AC50 in test [5] is 77.7 µM (active); in [8], 86.9 µM (active); in [12], 71.2 µM (active); in test [14], 94.1 µM (active); in test [16], 79 µM (active); in [17], 92.9 µM (active).
For `CCCCc1oc2ccccc2c1C(=O)c1cc(I)c(OCCN(CC)CC)c(I)c1`, the AC50 in test [1] is 59.4 µM (active); in [3], 22.8 µM (active); in test [5], 11.9 µM (active); in [7], 61.6 µM (active); in [8], 59.5 µM (active). Further, the result in test [2], in test [4], in [6], in test [9], in test [10] and in [13] was inactive. Further, the call in test [20] was inactive.
On to `N=C(N)c1ccc(OCCCCCOc2ccc(C(=N)N)cc2)cc1`, for which the AC50 in test [1] is 35.9 µM (active); in test [2] it was 29 µM (active); in test [4] it was 30.5 µM (active); in test [5] it was 7.45 µM (active); in test [6], 3.64 µM (active); in test [7], 11.4 µM (active). In addition, the AC50 in test [8] was 73.6 µM (active); in [9], 68.3 µM (active); in test [10], 69.8 µM (active); in test [12] it was 5.43 µM (active); in test [13], 30.1 µM (active); in [14] it was 3.74 µM (active). For the same molecule, the AC50 was 3.73 µM (active) in test [15], 6.51 µM (active) in test [17], 3.02 µM (active) in test [18] and 22.2 µM (active) in test [20]. Also, the result in test [3] and in test [11] was inactive.
